Values joined by “and” are separate entries in the source; they are usually repeats but may differ in a detail not shown here. Identical values can stand only once. Inconclusive results are not listed. Values without a mark were called inactive. Active and inactive are the calls of the source. Calls come from the whole dose curve; as a rule, active = well fitted inhibition curve with a large enough effect; inconclusive = small, poorly fitted or top-dose-only effect; inactive = flat fitted curve, though single readings scatter.

For one assay, the system named is CRL-7250. The assay is described as follows: Cytotoxic Profiling of Annotated Libraries Using Quantitative High-Throughput Screening (AID 1296008). For max response: % is set by controls: 0 for no effect and ±100 for the full control effect. Note: potency is the fitted concentration of half-maximal effect. The settings on record: Five cell lines viability, CellTiter-Glo ATP luminescence, 48-72 h; max response: hits give low values. The method in brief: (§1)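 Cytotoxicity was measured as CellTiter-Glo ATP luminescence, read after 10 min at room temperature. Compound treatment of the cells lasted 48 or 72 hr at 37 degrees Celsius in a qHTS format.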
On the technique in general: ATP-based viability assays read luminescence as a measure of living cells.

A further assay relates to HEK293. The assay is described as above. Conditions: Five cell lines viability, CellTiter-Glo ATP luminescence, 48-72 h; max response: hits give low values. The method in brief: as §1
Assay [1] relates to HaCat. The description is as above. The settings on record: Five cell lines viability, CellTiter-Glo ATP luminescence, 48-72 h; max response: hits give low values. In short, it runs like this:
as §1

The subject of the next assay is KB-3-1. The description is as above. Conditions: Five cell lines viability, CellTiter-Glo ATP luminescence, 48-72 h; max response: hits give low values. In short, it runs like this: as §1
In assay [2] the test system is HACAT. In words: qHTS assay to identify novel small-molecules to repurpose for Merkel cell carcinoma treatment (AID 1296009). Conditions: MCC and control cell lines, CellTiter-Glo viability, 72 h; at 44.8 µM (top of the series) unless noted. The method in brief: (§2)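 Cell viability measured by CellTiter-Glo following 72 hr compound treatment at 37 degree celsius, with NPC and MIPE libraries tested in 8- and 11-point concentration series.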
For orientation: In qHTS, concentration-response curves come from the screen itself.

The next assay deals with HEK293T. The assay is described as above. The settings on record: MCC and control cell lines, CellTiter-Glo viability, 72 h; at 44.8 µM (top of the series). In short, it runs like this: as §2
The subject of a further assay is MCC-13. Described as above. The settings on record: MCC and control cell lines, CellTiter-Glo viability, 72 h; series mostly up to 46 µM. In short, it runs like this:
as §2

Another assay concerns MCC-26. The description is as above. The settings on record: MCC and control cell lines, CellTiter-Glo viability, 72 h; series mostly up to 46 µM. The method in brief: as §2
The next assay deals with P93_24. In words: qHTS profiling for inhibitors of Plasmodium falciparum proliferation (AID 504749). Note: potency is the fitted concentration of half-maximal effect. The settings on record: P. falciparum in erythrocytes, SYBR Green DNA, 72 h; series mostly up to 28.7 µM. The method in brief:
(§3)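 In a 72 h erythrocytic culture (37 C, humidified, 5% CO2) at 2.5% hematocrit and 0.3% starting parasitemia, compounds were tested; SYBR Green I in detergent lysis buffer stained parasite DNA overnight.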

A further assay relates to P94_40. Described as above. The settings on record: P. falciparum in erythrocytes, SYBR Green DNA, 72 h; series mostly up to 28.7 µM. In short, it runs like this:
as §3

The test system of the next assay is PAD. Described as above. The settings on record: P. falciparum in erythrocytes, SYBR Green DNA, 72 h; series mostly up to 28.7 µM. The method in brief:
as §3

Another assay concerns PC15. The assay is described as above. The settings on record: P. falciparum in erythrocytes, SYBR Green DNA, 72 h; series mostly up to 28.7 µM. In short, it runs like this:
as §3

Another assay has as its system PC26. Described as above. Conditions: P. falciparum in erythrocytes, SYBR Green DNA, 72 h; series mostly up to 28.7 µM. The method in brief: as §3
The subject of a further assay is PC49. The assay is described as above. The settings on record: P. falciparum in erythrocytes, SYBR Green DNA, 72 h; series mostly up to 28.7 µM. The method in brief:
as §3

Another assay relates to SC27B. The assay is described as above. The settings on record: P. falciparum in erythrocytes, SYBR Green DNA, 72 h; series mostly up to 28.7 µM. The method in brief: as §3
In the next assay the test system is TAB109. Described as above. The settings on record: P. falciparum in erythrocytes, SYBR Green DNA, 72 h; series mostly up to 28.7 µM. In short, it runs like this:
as §3

Another assay relates to TAB113. The description is as above. Conditions: P. falciparum in erythrocytes, SYBR Green DNA, 72 h; series mostly up to 28.7 µM. In short, it runs like this: as §3
In the next assay the test system is TAB165. The description is as above. Conditions: P. falciparum in erythrocytes, SYBR Green DNA, 72 h; series mostly up to 28.7 µM. The method in brief:
as §3

Another assay concerns W2. The assay is described as above. Conditions: P. falciparum in erythrocytes, SYBR Green DNA, 72 h; series mostly up to 28.7 µM. In short, it runs like this: as §3
The subject of a further assay is NIH3T3. The assay is described as follows: Cytotoxic Profiling of Annotated Libraries Using Quantitative High-Throughput Screening (AID 1296008). For max response: % is set by controls: 0 for no effect and ±100 for the full control effect. Note: potency is the fitted concentration of half-maximal effect. Conditions: Five cell lines viability, CellTiter-Glo ATP luminescence, 48-72 h; max response: hits give low values. The method in brief: as §1
Note: nearly all actives have a fitted effect of over 60% in size.

On to `O=C(O)c1ccc(-c2c[nH]c3ncc(-c4ccccc4)cc23)cc1C1CCCC1`, for which the max response with CRL-7250 was -5.06%. Also, the compound was called inactive in the assay on HEK293, in the assay with HaCat [1], in the assay on KB-3-1, in the assay on HACAT [2] and with HEK293T. In addition, the Potency entry in the assay with MCC-13 and in the assay with MCC-26 was “inactive” in each case.
Consider `O=C(O)c1c(Cl)c(Cl)c(Cl)c(Cl)c1-c1c2cc(I)c(=O)c(I)c-2oc2c(I)c(O)c(I)cc12`, for which the call in the assay on P93_24, with PAD, with PC15, with PC49, in the assay with TAB109 and in the assay on HaCat [1] was inactive. Besides, the result in the assay with HACAT [2] was inactive. Further, the Potency entry with P94_40, with PC26, in the assay on SC27B, with TAB113, in the assay with TAB165 and with W2 was “inactive” each time. For the same compound, the max response in the assay with CRL-7250 was -20.2%; in the assay with HEK293, -16.1%; with NIH3T3, -19.3%.
Consider `N[C@H](CSC(c1ccccc1)(c1ccccc1)c1ccccc1)C(=O)O`, for which, in the assay with CRL-7250, the max response is -7.2%. The results for the Potency in the assay with HEK293 and with NIH3T3 were 9.35 µM (active) and 26.4 µM (active), respectively. In addition, the outcome in the assay on HaCat [1] and in the assay with HACAT [2] was inactive. Also, the Potency result in the assay on MCC-26 was “inactive”.
Consider `CC#CCn1c(N2CCC[C@@H](N)C2)nc2c1c(=O)n(Cc1nc(C)c3ccccc3n1)c(=O)n2C`, for which the max response is 0.558% in the assay with CRL-7250, -21.1% in the assay on HEK293, 3.66% with HaCat [1] and -0.824% in the assay with KB-3-1. The result in the assay with NIH3T3 was inactive. The Potency result in the assay with MCC-13 and with MCC-26 was “inactive” each time.
For the compound `Oc1ccc(C2CCN(c3ccnc4ccccc34)CC2)cc1O`, the Potency is 4.69 µM (active) with CRL-7250 and 13.2 µM (active) with HEK293. In addition, the max response is -4.14% in the assay on HaCat [1] and -5.13% with NIH3T3. In addition, the Potency result in the assay on MCC-13 and in the assay with MCC-26 was “inactive” each time.
For `O=C(O)CCC1CCC(c2cc(F)ccc2F)(S(=O)(=O)c2ccc(Cl)cc2)CC1` (stereo unspecified), the compound was classed as inactive in the assay on CRL-7250, in the assay on HaCat [1], in the assay on KB-3-1 and in the assay on HACAT [2]. Further, the max response in the assay on HEK293 is -15.1%. The Potency result in the assay with MCC-13 and with MCC-26 was “inactive” each time.
On to `CC(=O)N(C)C1(c2ccccc2)CCN(CCC[C@]2(c3ccc(Cl)c(Cl)c3)CCCN(C(=O)c3ccccc3)C2)CC1`, for which the max response in the assay with CRL-7250 was -7.82%. Moreover, the Potency in the assay on HEK293 was 662 nM (active) and 18.4 µM (active); in the assay on HaCat [1], 2.35 µM (active) and 20.6 µM (active); in the assay with KB-3-1, 372 nM (active). Further, the Potency result with MCC-13 and with MCC-26 was “inactive” each time.
For `CC1=C(/C=C/C(C)=C/C=C/C(C)=C/C(=O)Nc2ccc(O)cc2)C(C)(C)CCC1`, the Potency in the assay on P94_40 was 11.2 µM (active); in the assay on PC26 it was 12 µM (active); in the assay with SC27B it was 10 µM (active); with TAB113, 11.2 µM (active); in the assay with TAB165, 10 µM (active); with W2 it was 5.36 µM (active). In addition, the values for the Potency in the assay on CRL-7250, with HEK293 and with NIH3T3 were 16.8 µM (active), 5.96 µM (active) and 21.1 µM (active), respectively.
For `COc1ccc(-c2coc3cc(O)cc(O)c3c2=O)cc1`, the max response with CRL-7250 was 1.69%; with HaCat [1], 1.1%. The result in the assay with KB-3-1 and in the assay with NIH3T3 was inactive. In addition, the Potency result with MCC-13 was “inactive”.
Consider `C=C1C(=O)OC2C=C(C)CCC=C(C)CCC12` (stereo unspecified), for which the results for the max response in the assay with CRL-7250, in the assay with KB-3-1 and in the assay on NIH3T3 were 0.517%, 2.36% and 0.3%, respectively. Besides, the compound was classed as inactive in the assay on HaCat [1] and in the assay on HACAT [2]. Besides, the Potency result in the assay on MCC-13 and in the assay on MCC-26 was “inactive” throughout.
Regarding `O=C(O)[C@H]1O[C@H](Oc2cc3oc(-c4ccccc4)cc(=O)c3c(O)c2O)[C@H](O)[C@@H](O)[C@H]1O`, the max response in the assay on CRL-7250 was -6.52%; with HaCat [1] it was -7.89%; in the assay with KB-3-1 it was 2.26%; in the assay on NIH3T3 it was -17.6%. Moreover, the Potency entry with MCC-13 and in the assay on MCC-26 was “inactive” throughout.
Consider `Cc1ccn(-c2ccc(-c3ncco3)cc2)c(=O)c1-c1ccc2nc(N)ncc2c1`, for which the Potency was 1.66 µM (active) and 5.17 µM (active) in the assay with CRL-7250; 16.6 µM (active) and 6.51 µM (active) with NIH3T3. Moreover, the max response in the assay on HaCat [1] was -12.1% and -22.1%; in the assay with KB-3-1, 0.602% and 6.68%. The Potency entry with MCC-13 is “inactive”.
For `CC(C)C(=O)Nc1ncc(-c2cc(C(F)F)nn2-c2c(Cl)cccc2Cl)s1`, the max response was -16.9% in the assay on CRL-7250 and -19.8% with HaCat [1].
For `O=C(NCc1ccncc1)C12C[C@H]3C[C@@H](C1)CC(c1ccc(Cl)cc1)(C3)C2`, the max response in the assay on CRL-7250 is -10.8%. Further, the Potency in the assay with HEK293 is 10.5 µM (active). The Potency entry with MCC-13 and with MCC-26 was “inactive” throughout.
For the compound `Cn1cc(C=C2C(=O)Nc3cccnc32)c2ccccc21`, the max response is -3.71% with CRL-7250, -0.233% in the assay with HaCat [1], 5.23% in the assay on KB-3-1 and -5.8% in the assay on NIH3T3. Also, the Potency entry with MCC-13 and in the assay on MCC-26 was “inactive” each time.
As to `O=c1cc(-c2ccccc2)oc2cc(O)cc(O)c12`, in the assay with CRL-7250, the max response was -20.5%. Also, in the assay on HEK293, the Potency is 8.33 µM (active). Besides, the Potency entry in the assay on MCC-13 is “inactive”.
For the compound `NC(=O)[C@@H](CCC(F)(F)F)N(Cc1ccc(-c2ncon2)cc1F)S(=O)(=O)c1ccc(Cl)cc1`, the max response was -21.3% in the assay with CRL-7250, -0.733% with HaCat [1], -20.8% with KB-3-1 and -26.9% in the assay on NIH3T3. Also, the Potency result with MCC-13 and in the assay on MCC-26 was “inactive” in each case.
`CC(C)(C)C(=O)Oc1ccc2c(c1)nc(NC(=O)c1cccc([N+](=O)[O-])c1)n2CCCO`: the result in the assay with CRL-7250 and in the assay with NIH3T3 was inactive. Moreover, the values for the max response in the assay on HaCat [1] and in the assay with KB-3-1 were -9.39% and 7.62%, respectively. Besides, the Potency result with MCC-13 and with MCC-26 was “inactive” in each case.
As for `O=C(O)C=Cc1ccc(O)c(O)c1`, the max response was -10.7% in the assay with CRL-7250, -23.4% in the assay with HaCat [1], 6.69% with KB-3-1 and -24.2% in the assay on NIH3T3.
Consider `CC[C@H]1OC(=O)[C@H](C)[C@@H](O[C@H]2C[C@@](C)(OC)[C@@H](O)[C@H](C)O2)[C@H](C)[C@@H](O[C@@H]2O[C@H](C)C[C@H](N(C)C)[C@@H]2O)[C@](C)(O)C[C@@H](C)CN(C)[C@H](C)[C@@H](O)[C@]1(C)O`, for which the compound was classed as inactive with CRL-7250, in the assay with HaCat [1], with KB-3-1, with NIH3T3 and in the assay with HACAT [2]. For the same compound, the Potency entry with MCC-13 and in the assay with MCC-26 was “inactive” each time.
